Reference: PubChem BioAssay AID624405 (Broad Institute, 2012)
About 250 (13%) of roughly 1,900 compounds were called active. Not shown: some 4% with an inconclusive outcome.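 The calls were made as follows: active = fitted curve reaches 40% rescue activity at or below the top valid dose, in every test run; inconclusive = test runs disagree, some active and some inactive; inactive = every run misses the threshold or moves the wrong way.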 These entries were drawn from the full list. Measured potencies and affinities stand elsewhere.

Assay: rescue of simvastatin-induced ATP loss – cell-based, C2C12 myotubes, ATP luminescence, cherry pick, dose response (AID 624405);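 also: myotubes are challenged with simvastatin at 10 µM to lower ATP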
Conditions: 48 h, scaled: DMSO wells 0, geranylgeraniol wells 100; series mostly up to 19.5 µM

With `C[C@H](CO)N1C[C@H](C)[C@@H](CN(C)Cc2ccc(-c3ccccc3)cc2)Oc2ccc(NC(=O)Cc3cn(C)c4ccccc34)cc2CC1=O` as the compound, how does the outcome read?
The outcome was “inactive”.

With `C[C@@H]1CN([C@H](C)CO)C(=O)c2cccc(NS(=O)(=O)c3cccs3)c2O[C@@H]1CN(C)Cc1ccc(Oc2ccccc2)cc1` as the compound, how does the outcome read?
The outcome was “inactive”.

Which outcome does the source give for `CC1Cc2ccccc2N1C(=O)C1CCN(S(=O)(=O)Cc2ccccc2)CC1` (configuration not stated) here?
Its outcome is “inactive”.

For `Cc1cc(C(=O)CSc2nnnn2-c2ccccc2)c(C)n1CCc1ccccc1`, which outcome is on record?
Its outcome is “inactive”.

With `CCOC(=O)c1ccc(-c2c(C(=O)OCC)oc3cc(O)c(CC)cc3c2=O)o1` as the compound, how does the outcome read?
The outcome was “inactive”.

For `Cc1cccc(C(=O)N2CCC(n3nnc4cc(F)ccc43)CC2)c1`, which outcome is on record?
The outcome was “inactive”.

With `COc1ccccc1NC(=O)CN1C(=O)CCS(=O)(=O)c2ccccc21` as the compound, how does the outcome read?
The outcome was “inactive”.

With `Cc1cccc(C)c1NC(=O)c1nc(S(=O)(=O)Cc2ccccc2)ncc1Cl` as the compound, how does the outcome read?
Its outcome is “inactive”.

For `CS(=O)(=O)c1ncc(Cl)c(C(=O)Nc2ccc(OC(F)F)cc2)n1`, which outcome is on record?
The outcome was “inactive”.

With `CCC(NS(=O)(=O)c1ccc(C)cc1)C(=O)Nc1ccc(NC(C)=O)cc1` (configuration not stated) as the compound, how does the outcome read?
Its outcome is “inactive”.

Which outcome does the source give for `Cc1noc(C)c1NC(=O)Nc1ccc2c(c1)C(=O)N([C@H](C)CO)C[C@@H](C)[C@H](CN(C)C(=O)Nc1ccccc1)OCCCC[C@@H](C)O2` here?
Its outcome is “inactive”.

For `CN1C[C@@H]2[C@H](c3ccccc31)[C@H](CO)N2Cc1ccccc1`, which outcome is on record?
The outcome was “inactive”.

Which outcome does the source give for `Nc1nc(CSc2nnnn2-c2ccccc2)nc(N2CCCc3ccccc32)n1` here?
Its outcome is “inactive”.

For `COC(=O)c1c(C)noc1-c1cc(C)on1`, which outcome is on record?
The outcome was “inactive”.

For `C[C@@H]1CN([C@H](C)CO)C(=O)c2cc(NC(=O)Nc3ccc(F)cc3)ccc2O[C@@H](C)CCCCO[C@@H]1CN(C)S(=O)(=O)c1cccs1`, which outcome is on record?
The outcome was “inactive”.

For `COc1cccc(-c2cnc3c(c2)C(=O)N([C@H](C)CO)C[C@H](C)[C@H](CN(C)Cc2cccc(C)c2)O3)c1`, which outcome is on record?
The outcome was “inactive”.

For `C[C@@H]1CN([C@H](C)CO)C(=O)c2cc(NS(C)(=O)=O)ccc2O[C@@H](C)CCCCO[C@H]1CN(C)S(=O)(=O)c1ccc(Cl)cc1`, which outcome is on record?
The outcome was “inactive”.

For `COc1ccc(NC(=O)Nc2ccc3c(c2)C(=O)N([C@@H](C)CO)C[C@@H](C)[C@@H](CN(C)CC2CCCCC2)OCCCC[C@H](C)O3)cc1`, which outcome is on record?
Its outcome is “inactive”.

With `CCCCn1c(SCc2ccccn2)nc2c1c(=O)n(C)c(=O)n2C` as the compound, how does the outcome read?
The outcome was “inactive”.

Which outcome does the source give for `Cc1cccc(Cn2c(N3CCCCC3C)nc3c2c(=O)[nH]c(=O)n3C)c1` (configuration not stated) here?
The outcome was “inactive”.

For `CCCCCn1c(N2CCC(C(N)=O)CC2)nc2c1c(=O)[nH]c(=O)n2C`, which outcome is on record?
Its outcome is “inactive”.

For `CCOCCn1c(N2CCN(c3ccc(OC)cc3)CC2)nc2c1c(=O)[nH]c(=O)n2C`, which outcome is on record?
The outcome was “inactive”.
